We go through twelve compounds from PubChem BioAssay.

Each structure is given as a SMILES string. Activity calls are given as the source filed them. Unless noted, the rule behind the calls is not given here.

Assay [1] is described as follows: HepG2 liver cancer cell viability effects, profiling panel, resazurin fluorescence, 24 h, PK04 Diversity Set (AID 1172). Note: test concentration not given here. The settings on record: higher = more signal.
Assay [2] in a line: basal S. cerevisiae growth modulation, no modifier, primary screen, OD600, strain BY4716, 24 h, basal condition (AID 1173). As to conditions: OD600, 24 h, higher = more signal, called active from +8 up or from −8 down.
A short description of assay [3]: MM1S myeloma cell viability, profiling panel, resazurin fluorescence, basal, 24 h, PK04 Diversity Set (AID 1174).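 Note: MM1S multiple myeloma cell line; test concentration not given here.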 The settings on record: higher = more signal, called active from +8 up or from −8 down.
In assay [4] the target is Dihydroorotate dehydrogenase (quinone), mitochondrial (Plasmodium falciparum (isolate 3D7)) (UniProt Q08210). The assay is described as follows: PfDHODH enzyme inhibitors, primary screen, biochemical, C-terminal His tag, absorbance 600 nm (AID 1175).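 Note: recombinant parasite enzyme with a five histidine tag at its C terminus; test concentration not given here.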 The settings on record: DCIP absorbance 600 nm, higher = more signal, called active from +8 up or from −8 down.
The nature of assay [5]: P. aeruginosa biofilm formation inhibitors, primary screen, strain PAO1, LB-PBS medium, absorbance 600 nm (AID 1176). Note: test concentration not given here. The settings on record: P. aeruginosa PAO1 growth/biofilm, A600, 12 h; higher = more signal.
The nature of assay [6]: S. cerevisiae RM11-1a growth modifiers, primary screen, strain RM11-1a, OD600, basal, 24 h (AID 1177).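 Note: cultures grown under basal conditions with no added stressor; test concentration not given here.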 As to conditions: OD600, 24 h, higher = more signal, called active from +8 up or from −8 down.
The nature of assay [7]: E. coli acrAB mutant growth effects, primary screen, E. coli filamentation inducers, strain DRC39, OD650, 24 h (AID 1178).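 Note: growth measured as culture turbidity by optical density at 650 nm; test concentration not given here.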 The settings on record: higher = more signal, called active from +8 up or from −8 down.
A short description of assay [8]: E. coli acrAB mutant growth effects, primary screen, E. coli filamentation inducers, strain DRC39, OD650, 48 h (AID 1179).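 Note: screen aims at cell division blockers that make cells filament.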 As to conditions: E. coli DRC39 delta-acrAB growth, higher = more signal, called active from +8 up or from −8 down.
Assay [9] in a line: RPMI8226 myeloma cell viability, profiling panel, resazurin fluorescence, basal, 24 h, PK04 Diversity Set (AID 1180).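 Note: RPMI8826 multiple myeloma cell line at 5000 cells per well; test concentration not given here.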 The settings on record: higher = more signal. For orientation: The colour change of resazurin is a common sign of viable cells or microbes.
Assay [10] addresses E3 ubiquitin-protein ligase XIAP (Homo sapiens) (UniProt P98170). Nature of the assay: XIAP binders, primary screen, biophysical, small-molecule microarray, fluorescence 635 nm (AID 1181).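 Note: score merges 667 nm emission and signal to noise over triplicate slides.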 As to conditions: small-molecule microarray binding, higher = more signal.

Dihydroorotate dehydrogenase (quinone), mitochondrial (Plasmodium falciparum (isolate 3D7)), sequence (Q08210 whole entry, looked up): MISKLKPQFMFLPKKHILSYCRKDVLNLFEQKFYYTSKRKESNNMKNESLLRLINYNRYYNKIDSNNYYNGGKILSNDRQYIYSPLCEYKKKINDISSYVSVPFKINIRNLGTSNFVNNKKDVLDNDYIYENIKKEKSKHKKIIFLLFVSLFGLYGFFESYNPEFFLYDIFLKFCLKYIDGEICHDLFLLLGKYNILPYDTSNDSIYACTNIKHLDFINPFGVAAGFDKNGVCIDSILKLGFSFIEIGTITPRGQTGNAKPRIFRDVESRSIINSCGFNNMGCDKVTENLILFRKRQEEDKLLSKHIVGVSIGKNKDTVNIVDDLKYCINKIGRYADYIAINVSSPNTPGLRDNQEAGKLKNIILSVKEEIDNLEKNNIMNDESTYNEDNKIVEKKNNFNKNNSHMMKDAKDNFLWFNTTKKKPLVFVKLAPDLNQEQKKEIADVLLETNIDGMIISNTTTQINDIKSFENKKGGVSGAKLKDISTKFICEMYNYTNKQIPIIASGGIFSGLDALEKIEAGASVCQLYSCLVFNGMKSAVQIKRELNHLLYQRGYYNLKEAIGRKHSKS
E3 ubiquitin-protein ligase XIAP (Homo sapiens), sequence (P98170 whole entry, looked up): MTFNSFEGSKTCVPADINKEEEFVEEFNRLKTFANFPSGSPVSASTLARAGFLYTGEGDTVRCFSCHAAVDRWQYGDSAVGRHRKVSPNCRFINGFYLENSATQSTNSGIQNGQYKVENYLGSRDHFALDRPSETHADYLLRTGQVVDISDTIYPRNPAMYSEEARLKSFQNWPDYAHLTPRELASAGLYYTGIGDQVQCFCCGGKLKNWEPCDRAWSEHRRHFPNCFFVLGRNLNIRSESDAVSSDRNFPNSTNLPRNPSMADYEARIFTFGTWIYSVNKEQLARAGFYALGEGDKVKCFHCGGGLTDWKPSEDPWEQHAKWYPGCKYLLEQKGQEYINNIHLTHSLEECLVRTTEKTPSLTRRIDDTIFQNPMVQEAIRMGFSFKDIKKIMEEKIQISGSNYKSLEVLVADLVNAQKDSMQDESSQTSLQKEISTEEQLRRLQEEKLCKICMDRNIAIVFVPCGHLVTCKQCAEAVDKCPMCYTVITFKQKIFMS

Take `C=C(CCCC)/C(=C/C[C@H](OC(=O)c1ccncc1)c1ccc(OCCO)cc1)c1cc(C(=O)OC)ccc1OC`: the z-score in [1] is -0.113; in assay [2] it was 0.409 (inactive); in assay [3], -0.266 (inactive); in assay [5], -0.693 (inactive); in [6], 0.395 (inactive); in [7], -0.981 (inactive). Also, the z-score in assay [8] was -0.581 (inactive); in assay [9], -0.691. The values for the composite z-score in [4] and in assay [10] were -4.01 (inactive) and 0.22, respectively.

Consider `COC(=O)[C@@]1(Cc2ccc(OC)cc2)[C@H]2c3cc(C(=O)N4CCCC4)n(CCSCCO)c3C[C@H]2CN1C(=O)c1ccccc1`, for which the z-score in assay [1] is 0.353; in assay [2], 1.6 (inactive); in assay [3] it was 0.129 (inactive); in assay [5], 0.923 (inactive); in [6] it was 1.47 (inactive); in assay [7], -1.18 (inactive). Also, the z-score in assay [8] was -0.739 (inactive); in assay [9], -1.3. Besides, the composite z-score was -0.0408 (inactive) in [4] and 0.187 in [10].

With `COCCOC(=O)N1C(=O)[C@@]2(c3cc(C#CCCO)ccc31)[C@H](c1ccc(OCCO)cc1)N1[C@H](c3ccccc3)[C@H](c3ccccc3)OC(=O)[C@H]1[C@@H]2C(N)=O`, the z-score in assay [1] was -0.569; in [2] it was 1.67 (inactive); in [3], -0.371 (inactive); in [5] it was 0.449 (inactive); in assay [6] it was 3.69 (inactive); in assay [7] it was 0.315 (inactive). The z-score in assay [8] is 0.399 (inactive); in assay [9], -0.103. For the same compound, the composite z-score in assay [4] was 0.561 (inactive); in assay [10], -0.192.

Consider `O=C(O)[C@H](Cc1ccccc1)n1cc(-c2ccccc2)nn1`, for which the z-score was 0.562 in assay [1]; 0.0419 (inactive) in assay [2]; 0.0284 (inactive) in [3]; 0.738 (inactive) in assay [5]; -0.14 (inactive) in assay [6]; -0.0353 (inactive) in assay [7]. Moreover, the z-score in assay [8] is -0.202 (inactive); in [9], -0.46. The values for the composite z-score in assay [4] and in assay [10] were -0.0341 (inactive) and 0.0812, respectively.

Take `NC(=O)N1C(=O)C2C(C1=O)C1C=C(CCCO)C2C(C2CC2)N1Cc1cc2c(cc1Br)OCO2` (stereo not given): the z-score in assay [1] is -0.437; in assay [2] it was -1.85 (inactive); in assay [3], -0.264 (inactive); in assay [5] it was -0.778 (inactive); in assay [6], -0.492 (inactive); in [7], -0.298 (inactive). Also, the z-score in [8] was -0.562 (inactive); in assay [9], -0.46. Moreover, the composite z-score is -0.659 (inactive) in [4] and 0.0479 in [10].

With `OCCCC1=CC(C2CC2)N(Cc2cccc(OC(F)(F)F)c2)CC1` (stereo not given), the z-score in assay [1] was 0.702; in [2], -1.85 (inactive); in assay [3], 0.171 (inactive); in assay [5] it was -0.517 (inactive); in assay [6] it was 0.345 (inactive); in assay [7], 0.425 (inactive). Also, the figures for the z-score in [8] and in assay [9] were 0.327 (inactive) and 0.365, respectively. The composite z-score in assay [4] was -3.08 (inactive); in assay [10], 0.324.

Regarding `CO[C@H]1O[C@H](CO)[C@@H](OC(=O)Nc2ccc(Br)cc2)[C@@H]2OC(=O)[C@H](Cc3cccc(Br)c3)C/C=C/C[C@@H](Cc3cccc(Br)c3)C(=O)O[C@@H]12`, the z-score in assay [1] is -1.34; in assay [2] it was -1.89 (inactive); in assay [3], -1.79 (inactive); in [5] it was 0.594 (inactive); in [6], 0.459 (inactive); in assay [7] it was 0.778 (inactive). For the same compound, the z-score in assay [8] is 0.69 (inactive); in assay [9] it was -1.45. Further, the composite z-score in assay [4] is -2.81 (inactive); in assay [10] it was -0.16.

On to `CC(C)(C)OC(=O)CC[C@]1(C(=O)NCCN2CCOCC2)COC(c2ccc(OCCCO)cc2)=N1`, for which the z-score in [1] was 0.0093; in assay [2] it was 0.321 (inactive); in [3], 0.382 (inactive); in assay [5], -0.525 (inactive); in assay [6], 0.345 (inactive); in [7], 0.119 (inactive). Moreover, the z-score in assay [8] was 1.18 (inactive); in [9] it was 0.513. Further, the composite z-score was 0.731 (inactive) in assay [4] and -0.0118 in assay [10].

Turning to `C=CC[C@]12N=C(c3ccc(OCCCO)cc3)O[C@H]1c1ccccc1N(CCS(=O)(=O)c1ccccc1)C2=O`, the z-score in assay [1] is 1.49; in assay [2], -0.298 (inactive); in assay [3] it was -1.58 (inactive); in [5], -0.0988 (inactive); in [6] it was 1.05 (inactive); in [7], 0.611 (inactive). Moreover, the z-score was -0.0546 (inactive) in assay [8] and -0.585 in assay [9]. In addition, the results for the composite z-score in assay [4] and in assay [10] were 0.0191 (inactive) and -0.271, respectively.

Regarding `O=C1O[C@H](c2ccccc2)[C@H](c2ccccc2)N2[C@H]1[C@@H](C(=O)N1CCN(c3ncccn3)CC1)[C@]1(C(=O)Nc3ccc(C#CC4=CCCCC4)cc31)[C@H]2c1ccccc1OCCO`, the z-score in assay [1] is -0.476; in [2] it was 1.4 (inactive); in assay [3], -1.49 (inactive); in [5], 1.78 (inactive); in [6], 1.29 (inactive); in [7], -0.873 (inactive). Besides, the z-score in assay [8] is -1.05 (inactive); in assay [9], -1.77. The composite z-score is -0.0965 (inactive) in assay [4] and 0.0547 in assay [10].

As for `C=CCC(OC(C)=O)[C@@H]1[C@@H](N(Cc2ccc(-c3cccc(C(F)(F)F)c3)o2)C(=O)Cc2ccc(OC)cc2)c2cc(OCCCO)ccc2N1C(=O)c1ccc2ccccc2c1` (stereo not given in full), the z-score in [1] is -0.29; in assay [2], -1.44 (inactive); in assay [3], 0.598 (inactive); in [5], -0.841 (inactive); in assay [6], 0.0979 (inactive); in [7], 0.751 (inactive). For the same compound, the z-score in assay [8] is 0.489 (inactive); in assay [9] it was 0.187. Besides, the composite z-score in [4] was 0.165 (inactive); in assay [10], 0.144.

As for `O=C(NC1CC1)[C@@H]1c2ccccc2C(=O)N(Cc2cc(F)cc(C(F)(F)F)c2)[C@H]1c1ccc(CO)cc1`, the z-score is 0.672 in assay [1]; -0.626 (inactive) in assay [2]; -0.24 (inactive) in [3]; 0.373 (inactive) in [5]; -0.953 (inactive) in assay [6]; 0.678 (inactive) in assay [7]. The z-score in [8] was -0.664 (inactive); in assay [9] it was -0.0559. Besides, the figures for the composite z-score in assay [4] and in [10] were -0.323 (inactive) and -0.0527, respectively.
